Reference: the supplement of paper PMC10849652
Targets with a hit are over-represented here; the source holds about 8,800 in all. About 0.5% of all pairs of compound and target were hits.

What was measured:
Test in all cases: log2 fold change, soluble protein after heating vs DMSO (PISA); higher = thermal stabilisation; K562 lysate, 10 uM; active = over 0.2 and 3.5 SD of the protein, either way, in both replicates (recomputed)
lapatinib = compound: CS(=O)(=O)CCNCc1ccc(-c2ccc3ncnc(Nc4ccc(OCc5cccc(F)c5)c(Cl)c4)c3c2)o1 [lapatinib]
Method in brief: (§1)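 Dounce homogenisation of K562 pellets in PBS pH 7.4 with 1 mM MgCl2 produced a crude extract, used at 1 mg/mL protein. Exposure to 10 μM compound lasted 30 min, and aliquots were then heated for 3 min across 48°C-58°C, pooled and brought to 0.5% NP-40 at 4°C. The supernatant after 21,000xg for 90 min was quantified by TMTpro 16plex LC-MS/MS with channel sums equalised. Duplicate values are given as log-two fold change in thermal stability relative to solvent controls.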

pictilisib = compound: CS(=O)(=O)N1CCN(Cc2cc3nc(-c4cccc5[nH]ncc45)nc(N4CCOCC4)c3s2)CC1 [pictilisib]
Method in brief: as §1

crizotinib = compound: C[C@@H](Oc1cc(-c2cnn(C3CCNCC3)c2)cnc1N)c1c(Cl)ccc(F)c1Cl [crizotinib]
Method in brief: as §1

[1] = compound: C[C@H](C1=CC=C(C=C1)C(=O)NC2=C3C=CNC3=NC=C2)N
Method in brief: as §1

duvelisib = compound: C[C@H](Nc1ncnc2nc[nH]c12)c1cc2cccc(Cl)c2c(=O)n1-c1ccccc1 [duvelisib]
Method in brief: as §1

gandotinib = compound: Cc1cc(Nc2cc(CN3CCOCC3)c3nc(C)c(Cc4ccc(Cl)cc4F)n3n2)n[nH]1 [gandotinib]
Method in brief: as §1

tozasertib = compound: Cc1cc(Nc2cc(N3CCN(C)CC3)nc(Sc3ccc(NC(=O)C4CC4)cc3)n2)n[nH]1 [tozasertib]
Method in brief: as §1

doramapimod = compound: Cc1ccc(-n2nc(C(C)(C)C)cc2NC(=O)Nc2ccc(OCCN3CCOCC3)c3ccccc23)cc1 [doramapimod]
Method in brief: as §1

bafetinib = compound: Cc1ccc(NC(=O)c2ccc(CN3CC[C@H](N(C)C)C3)c(C(F)(F)F)c2)cc1Nc1nccc(-c2cncnc2)n1 [bafetinib]
Method in brief: as §1

[2] = compound: Cc1cccc(CC(=O)N2CCc3c2ccc(-c2cn(C)c4ncnc(N)c24)c3F)n1
Method in brief: as §1

Measured: log2 fold change

HNRNPDL (UniProt O14979)
inactive: lapatinib 0.04 | pictilisib -0.002 | crizotinib -0.005 | [1] 0.016 | duvelisib 0.04 | gandotinib -0.025 | tozasertib -0.056 | doramapimod 0.104 | bafetinib 0.072 | [2] -0.035

HAUS4 (UniProt Q9H6D7)
inactive: lapatinib 0.021 | pictilisib -0.02 | crizotinib -0.083 | [1] -0.063 | duvelisib -0.031 | gandotinib -0.009 | tozasertib 0.042 | doramapimod 0.043 | bafetinib 0.003 | [2] 0.099

KDM5C (UniProt P41229)
UniProt P41229, sequence (P41229 whole entry, looked up): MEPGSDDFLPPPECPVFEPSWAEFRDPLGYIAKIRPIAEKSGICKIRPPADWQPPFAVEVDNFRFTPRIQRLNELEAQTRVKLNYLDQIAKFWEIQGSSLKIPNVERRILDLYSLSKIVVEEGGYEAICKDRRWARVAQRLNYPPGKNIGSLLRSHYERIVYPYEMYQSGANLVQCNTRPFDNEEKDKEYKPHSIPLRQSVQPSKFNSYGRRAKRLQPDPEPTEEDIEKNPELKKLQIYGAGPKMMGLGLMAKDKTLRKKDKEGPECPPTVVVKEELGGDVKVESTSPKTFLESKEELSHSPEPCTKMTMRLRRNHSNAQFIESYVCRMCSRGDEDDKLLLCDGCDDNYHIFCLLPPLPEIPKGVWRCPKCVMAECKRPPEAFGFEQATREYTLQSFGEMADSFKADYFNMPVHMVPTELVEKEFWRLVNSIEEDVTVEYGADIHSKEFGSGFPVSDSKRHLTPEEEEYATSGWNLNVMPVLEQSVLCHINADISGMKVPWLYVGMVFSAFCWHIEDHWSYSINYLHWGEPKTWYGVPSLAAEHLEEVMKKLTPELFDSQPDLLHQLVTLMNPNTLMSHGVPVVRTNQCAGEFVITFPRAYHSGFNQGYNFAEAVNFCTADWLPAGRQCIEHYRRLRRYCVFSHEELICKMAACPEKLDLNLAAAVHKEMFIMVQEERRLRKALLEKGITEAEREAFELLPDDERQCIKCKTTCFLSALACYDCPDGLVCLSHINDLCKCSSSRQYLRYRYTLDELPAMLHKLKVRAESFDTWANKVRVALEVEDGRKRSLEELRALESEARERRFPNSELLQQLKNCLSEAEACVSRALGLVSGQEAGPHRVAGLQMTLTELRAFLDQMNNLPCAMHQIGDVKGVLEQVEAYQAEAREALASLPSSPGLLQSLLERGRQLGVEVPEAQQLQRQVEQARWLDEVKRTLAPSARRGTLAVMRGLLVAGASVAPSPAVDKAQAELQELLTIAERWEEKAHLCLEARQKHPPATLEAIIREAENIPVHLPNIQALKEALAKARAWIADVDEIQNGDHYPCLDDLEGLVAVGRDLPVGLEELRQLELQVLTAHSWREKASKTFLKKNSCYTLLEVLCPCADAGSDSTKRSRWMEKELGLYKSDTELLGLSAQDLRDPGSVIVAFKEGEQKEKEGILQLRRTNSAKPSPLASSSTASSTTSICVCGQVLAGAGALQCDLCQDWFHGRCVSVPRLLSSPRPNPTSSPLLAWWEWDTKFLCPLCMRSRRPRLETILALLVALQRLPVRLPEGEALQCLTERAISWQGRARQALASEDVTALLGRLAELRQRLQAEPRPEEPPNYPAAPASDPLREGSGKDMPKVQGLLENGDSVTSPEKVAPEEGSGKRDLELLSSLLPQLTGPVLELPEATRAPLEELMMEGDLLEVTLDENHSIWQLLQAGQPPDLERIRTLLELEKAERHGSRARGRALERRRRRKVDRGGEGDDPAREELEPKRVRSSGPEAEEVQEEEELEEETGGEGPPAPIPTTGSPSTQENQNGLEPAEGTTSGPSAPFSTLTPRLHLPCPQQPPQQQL
inactive: lapatinib -0.085 | pictilisib -0.071 | crizotinib -0.043 | [1] 0.034 | duvelisib -0.001 | gandotinib -0.135 | tozasertib 0.016 | doramapimod 0.04 | bafetinib -0.061 | [2] 0.001

HAUS6 (UniProt Q7Z4H7)
inactive: lapatinib 0.001 | pictilisib -0.028 | crizotinib -0.029 | [1] -0.054 | duvelisib 0.006 | gandotinib -0.041 | tozasertib 0.046 | doramapimod -0.009 | bafetinib 0.051 | [2] 0.104

KCT2 (UniProt Q8NC54)
active: [1] -0.331 | gandotinib 0.277
inactive: lapatinib -0.005 | pictilisib -0.018 | crizotinib 0.048 | duvelisib 0.018 | tozasertib 0.005 | doramapimod -0.028 | bafetinib -0.023 | [2] 0.099

HSPB1 (UniProt P04792)
UniProt P04792, sequence (P04792 whole entry, looked up): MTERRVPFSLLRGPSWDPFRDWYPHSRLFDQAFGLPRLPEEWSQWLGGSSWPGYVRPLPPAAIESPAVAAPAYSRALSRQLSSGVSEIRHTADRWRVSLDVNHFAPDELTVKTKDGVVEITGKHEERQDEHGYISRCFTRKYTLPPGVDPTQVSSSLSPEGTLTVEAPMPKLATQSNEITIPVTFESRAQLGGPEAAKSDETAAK
active: doramapimod -0.31
inactive: lapatinib -0.017 | pictilisib -0.013 | crizotinib 0.036 | [1] 0.008 | duvelisib 0.014 | gandotinib -0.018 | tozasertib -0.017 | bafetinib -0.031 | [2] -0.021

HMGA1 (UniProt P17096)
UniProt P17096, sequence (P17096 whole entry, looked up): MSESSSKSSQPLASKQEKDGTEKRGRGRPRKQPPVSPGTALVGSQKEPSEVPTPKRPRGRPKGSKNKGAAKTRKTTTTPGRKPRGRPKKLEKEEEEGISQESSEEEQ
inactive: lapatinib -0.023 | pictilisib 0.03 | crizotinib 0.007 | [1] -0.27 | duvelisib 0.058 | gandotinib 0.069 | tozasertib -0.062 | doramapimod -0.02 | bafetinib 0.043 | [2] 0.036

IMPDH1 isoform 6 (UniProt P20839)
inactive: lapatinib -0.001 | pictilisib 0.01 | crizotinib -0.021 | [1] -0.061 | duvelisib -0.013 | gandotinib 0.046 | tozasertib 0.014 | doramapimod 0.033 | bafetinib -0.037 | [2] 0.064

KBTBD4 isoform 2 (UniProt Q9NVX7)
inactive: lapatinib 0.03 | pictilisib -0.015 | crizotinib -0.038 | [1] -0.075 | duvelisib 0.056 | gandotinib 0.109 | tozasertib -0.068 | doramapimod -0.023 | bafetinib -0.013 | [2] 0.047

HDLBP, A0A024R4E5
inactive: lapatinib 0.005 | pictilisib -0.017 | crizotinib -0.028 | [1] 0.002 | duvelisib -0.003 | gandotinib -0.03 | tozasertib 0.006 | doramapimod 0.018 | bafetinib -0.049 | [2] 0.013

GIT1 (UniProt Q9Y2X7)
UniProt Q9Y2X7, sequence (Q9Y2X7 whole entry, looked up): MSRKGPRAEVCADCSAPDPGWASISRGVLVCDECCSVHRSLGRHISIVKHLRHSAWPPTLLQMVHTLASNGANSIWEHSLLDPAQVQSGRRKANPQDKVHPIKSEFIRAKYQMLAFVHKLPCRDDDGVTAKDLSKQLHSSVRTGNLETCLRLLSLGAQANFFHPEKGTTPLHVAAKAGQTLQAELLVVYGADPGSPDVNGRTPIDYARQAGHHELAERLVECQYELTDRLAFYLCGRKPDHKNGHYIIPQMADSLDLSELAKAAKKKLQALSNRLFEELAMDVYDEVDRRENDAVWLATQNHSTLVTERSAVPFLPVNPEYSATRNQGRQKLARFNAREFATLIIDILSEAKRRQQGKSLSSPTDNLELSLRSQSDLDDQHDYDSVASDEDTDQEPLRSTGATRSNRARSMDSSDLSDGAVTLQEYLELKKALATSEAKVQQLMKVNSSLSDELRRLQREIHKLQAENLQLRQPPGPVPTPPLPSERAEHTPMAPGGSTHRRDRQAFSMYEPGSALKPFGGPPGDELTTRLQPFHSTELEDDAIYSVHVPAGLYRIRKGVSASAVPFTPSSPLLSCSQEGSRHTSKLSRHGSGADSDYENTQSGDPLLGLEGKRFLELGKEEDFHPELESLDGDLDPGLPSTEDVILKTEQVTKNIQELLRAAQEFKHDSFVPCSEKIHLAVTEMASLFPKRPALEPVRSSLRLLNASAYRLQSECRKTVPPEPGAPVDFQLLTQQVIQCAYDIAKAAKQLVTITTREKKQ
inactive: lapatinib 0.029 | pictilisib -0.007 | crizotinib -0.015 | [1] 0.009 | duvelisib -0.08 | gandotinib -0.076 | tozasertib -0.002 | doramapimod -0.004 | bafetinib -0.047 | [2] -0.007

GSTM4 (UniProt Q03013)
inactive: lapatinib -0.091 | pictilisib 0.073 | crizotinib -0.006 | [1] -0.118 | duvelisib -0.034 | gandotinib 0.011 | tozasertib -0.12 | doramapimod 0.076 | bafetinib 0.029 | [2] 0.051

HIST2H2BC (UniProt Q6DN03)
UniProt Q6DN03, sequence (Q6DN03 whole entry, looked up): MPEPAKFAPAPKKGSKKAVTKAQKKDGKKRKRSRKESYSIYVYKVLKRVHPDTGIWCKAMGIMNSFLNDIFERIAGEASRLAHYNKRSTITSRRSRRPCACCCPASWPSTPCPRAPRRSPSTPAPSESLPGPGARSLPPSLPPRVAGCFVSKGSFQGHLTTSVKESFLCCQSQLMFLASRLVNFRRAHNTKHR
inactive: lapatinib -0.024 | pictilisib 0.02 | crizotinib -0.024 | [1] 0.183 | duvelisib -0.083 | gandotinib -0.054 | tozasertib 0.019 | doramapimod 0.007 | bafetinib 0.018 | [2] -0.019

IMPACT (UniProt Q9P2X3)
inactive: lapatinib 0.012 | pictilisib 0.044 | crizotinib 0.083 | [1] 0.077 | duvelisib -0.015 | gandotinib 0.065 | tozasertib 0.026 | doramapimod -0.044 | bafetinib -0.098 | [2] -0.096

HSP90AA4P (UniProt Q58FG1)
active: [1] -0.464
inactive: lapatinib -0.035 | pictilisib -0.129 | crizotinib -0.032 | duvelisib 0.011 | gandotinib 0.042 | tozasertib 0.08 | doramapimod -0.034 | bafetinib -0.235 | [2] 0.128

HSPA8 (UniProt E9PK54)
inactive: lapatinib -0.067 | pictilisib -0.013 | crizotinib 0.051 | [1] -0.025 | duvelisib 0.004 | gandotinib 0.058 | tozasertib 0.067 | doramapimod 0.011 | bafetinib 0.026 | [2] 0.046

GTF3C5 isoform 3 (UniProt Q9Y5Q8)
inactive: lapatinib -0.009 | pictilisib -0.01 | crizotinib -0.047 | [1] -0.014 | duvelisib -0.02 | gandotinib -0.002 | tozasertib -0.012 | doramapimod 0.063 | bafetinib -0.047 | [2] 0.02

IRF2BP1 (UniProt Q8IU81)
inactive: lapatinib -0.01 | pictilisib 0.008 | crizotinib -0.052 | [1] -0.004 | duvelisib -0.086 | gandotinib 0.004 | tozasertib 0 | doramapimod 0.105 | bafetinib -0.1 | [2] 0.043

HDAC1 (UniProt Q13547)
UniProt Q13547, sequence (Q13547 whole entry, looked up): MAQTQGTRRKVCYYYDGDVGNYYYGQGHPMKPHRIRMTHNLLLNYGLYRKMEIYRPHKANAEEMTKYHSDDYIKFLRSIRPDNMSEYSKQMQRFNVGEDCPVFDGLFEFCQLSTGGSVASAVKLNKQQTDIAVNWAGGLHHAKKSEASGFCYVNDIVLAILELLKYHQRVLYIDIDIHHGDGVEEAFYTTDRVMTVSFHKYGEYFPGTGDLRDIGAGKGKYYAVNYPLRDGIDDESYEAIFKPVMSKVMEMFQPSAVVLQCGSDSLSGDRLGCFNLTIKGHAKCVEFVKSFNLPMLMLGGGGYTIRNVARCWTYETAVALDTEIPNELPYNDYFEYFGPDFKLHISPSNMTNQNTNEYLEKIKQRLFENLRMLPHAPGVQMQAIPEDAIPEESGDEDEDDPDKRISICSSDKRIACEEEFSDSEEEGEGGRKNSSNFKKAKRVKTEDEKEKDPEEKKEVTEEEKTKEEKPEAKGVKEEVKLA
inactive: lapatinib 0.004 | pictilisib 0.01 | crizotinib -0.014 | [1] -0.04 | duvelisib -0.029 | gandotinib -0.004 | tozasertib -0.015 | doramapimod 0.006 | bafetinib 0.036 | [2] 0.036

HNRNPUL1 (UniProt Q9BUJ2)
inactive: lapatinib -0.008 | pictilisib -0.05 | crizotinib 0.043 | [1] 0.005 | duvelisib 0.01 | gandotinib -0.013 | tozasertib 0.012 | doramapimod -0.107 | bafetinib 0.051 | [2] -0.023

GTPBP2 (UniProt Q9BX10)
UniProt Q9BX10, sequence (Q9BX10 whole entry, looked up): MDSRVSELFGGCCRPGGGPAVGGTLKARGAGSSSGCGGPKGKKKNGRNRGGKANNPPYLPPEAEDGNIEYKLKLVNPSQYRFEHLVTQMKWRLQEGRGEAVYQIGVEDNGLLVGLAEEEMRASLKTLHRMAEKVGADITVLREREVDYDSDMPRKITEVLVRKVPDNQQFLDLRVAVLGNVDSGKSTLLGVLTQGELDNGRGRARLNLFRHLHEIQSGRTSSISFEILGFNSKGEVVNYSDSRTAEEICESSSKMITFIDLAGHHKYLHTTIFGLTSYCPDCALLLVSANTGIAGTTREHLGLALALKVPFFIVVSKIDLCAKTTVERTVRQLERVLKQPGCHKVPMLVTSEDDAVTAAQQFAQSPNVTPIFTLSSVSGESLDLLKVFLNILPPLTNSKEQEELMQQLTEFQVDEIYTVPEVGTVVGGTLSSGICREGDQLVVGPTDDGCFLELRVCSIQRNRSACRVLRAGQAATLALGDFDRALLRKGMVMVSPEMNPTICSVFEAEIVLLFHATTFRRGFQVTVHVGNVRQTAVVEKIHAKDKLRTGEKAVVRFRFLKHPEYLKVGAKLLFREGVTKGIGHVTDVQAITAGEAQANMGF
inactive: lapatinib 0.064 | pictilisib -0.056 | crizotinib -0.052 | [1] 0.021 | duvelisib 0.043 | gandotinib -0.098 | tozasertib -0.048 | doramapimod 0.027 | bafetinib -0.038 | [2] 0.009

HDAC3 (UniProt O15379)
UniProt O15379, sequence (O15379 whole entry, looked up): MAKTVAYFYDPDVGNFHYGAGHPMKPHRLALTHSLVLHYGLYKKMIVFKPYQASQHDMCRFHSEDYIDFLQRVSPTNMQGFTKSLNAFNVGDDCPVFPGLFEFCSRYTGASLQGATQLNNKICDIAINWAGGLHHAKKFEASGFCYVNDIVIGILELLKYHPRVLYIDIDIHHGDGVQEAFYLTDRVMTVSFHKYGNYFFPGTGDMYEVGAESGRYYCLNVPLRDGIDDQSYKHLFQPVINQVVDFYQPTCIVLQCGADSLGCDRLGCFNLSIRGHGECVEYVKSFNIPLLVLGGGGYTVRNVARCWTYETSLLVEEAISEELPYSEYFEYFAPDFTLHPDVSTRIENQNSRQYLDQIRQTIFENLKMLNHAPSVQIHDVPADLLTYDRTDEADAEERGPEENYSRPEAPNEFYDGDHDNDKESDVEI
inactive: lapatinib 0.02 | pictilisib 0.008 | crizotinib 0.015 | [1] 0.076 | duvelisib -0.067 | gandotinib -0.015 | tozasertib 0.054 | doramapimod -0.024 | bafetinib -0.005 | [2] -0.045

GLYR1 (UniProt Q49A26)
inactive: lapatinib 0.053 | pictilisib 0.045 | crizotinib -0.058 | [1] 0.019 | duvelisib -0.079 | gandotinib 0.045 | tozasertib -0.044 | doramapimod 0.11 | bafetinib -0.042 | [2] -0.04

GOLGA1 (UniProt Q92805)
active: lapatinib -0.406
inactive: pictilisib 0.007 | crizotinib 0.012 | [1] 0.056 | duvelisib -0.101 | gandotinib 0.024 | tozasertib -0.087 | doramapimod 0.001 | bafetinib -0.066 | [2] -0.025

HARS (UniProt P12081)
inactive: lapatinib 0.008 | pictilisib 0.01 | crizotinib -0.009 | [1] 0.028 | duvelisib 0.014 | gandotinib -0.052 | tozasertib 0.006 | doramapimod 0.003 | bafetinib 0.015 | [2] -0.01

HDGFL2 isoform 2 (UniProt Q7Z4V5)
UniProt Q7Z4V5, sequence (Q7Z4V5 whole entry, looked up): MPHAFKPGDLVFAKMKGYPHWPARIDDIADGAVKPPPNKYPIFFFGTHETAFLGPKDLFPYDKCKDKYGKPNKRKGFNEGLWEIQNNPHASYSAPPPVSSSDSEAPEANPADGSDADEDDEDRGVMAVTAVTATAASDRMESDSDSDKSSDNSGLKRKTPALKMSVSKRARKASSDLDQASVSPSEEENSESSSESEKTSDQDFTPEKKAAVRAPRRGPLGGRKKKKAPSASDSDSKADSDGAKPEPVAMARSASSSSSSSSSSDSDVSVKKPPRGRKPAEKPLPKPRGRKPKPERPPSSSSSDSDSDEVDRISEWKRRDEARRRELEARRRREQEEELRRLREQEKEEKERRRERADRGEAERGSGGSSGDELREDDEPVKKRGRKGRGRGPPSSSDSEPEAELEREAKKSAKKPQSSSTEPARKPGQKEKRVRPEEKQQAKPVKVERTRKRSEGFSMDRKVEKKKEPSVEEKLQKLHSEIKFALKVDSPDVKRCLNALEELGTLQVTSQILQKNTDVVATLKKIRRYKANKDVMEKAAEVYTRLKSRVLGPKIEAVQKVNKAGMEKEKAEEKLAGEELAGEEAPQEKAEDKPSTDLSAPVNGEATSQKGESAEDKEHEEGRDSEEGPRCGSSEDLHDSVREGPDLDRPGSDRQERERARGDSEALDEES
active: [1] -0.348 | gandotinib 0.248
inactive: lapatinib 0.02 | pictilisib 0.027 | crizotinib -0.028 | duvelisib 0.037 | tozasertib 0.018 | doramapimod -0.003 | bafetinib 0 | [2] 0.167

HSPA8 (UniProt E9PN89)
active: [1] -0.706
inactive: lapatinib 0.046 | pictilisib 0.05 | crizotinib -0.31 | duvelisib 0.004 | gandotinib 0.169 | tozasertib 0.074 | doramapimod 0.314 | bafetinib -0.021 | [2] 0.299

IMPDH2 (UniProt H0Y4R1)
inactive: lapatinib 0.074 | pictilisib -0.133 | crizotinib 0.19 | [1] -0.056 | duvelisib 0.011 | gandotinib 0.16 | tozasertib -0.028 | doramapimod 0.028 | bafetinib 0.022 | [2] 0.065

HAUS2 (UniProt Q9NVX0)
inactive: lapatinib -0.033 | pictilisib -0.187 | crizotinib -0.055 | [1] 0.167 | duvelisib 0.049 | gandotinib -0.159 | tozasertib 0.067 | doramapimod -0.047 | bafetinib 0.005 | [2] -0.017

HERC2 (UniProt O95714)
inactive: lapatinib -0.001 | pictilisib -0.007 | crizotinib -0.055 | [1] -0.041 | duvelisib 0.023 | gandotinib -0.007 | tozasertib 0.022 | doramapimod 0.058 | bafetinib -0.15 | [2] 0.153
